Most compounds without a hit are left out; they make up all but 0.49% or so of the library.
BCR signal inh: inhibitors of chronic active B-cell receptor signaling; Potency, µM (titrated, usually from 46.1 µM), most hits filed as inhibitors; 340,000 compounds, 0.05% hits; ABC-DLBCL IkBa-CBG/CBR reporter, luminescence ratio, 4 h; active means well fitted inhibition curve with a large enough effect in the signal ratio, with a control signal flat, not every such curve was filed as active; inconclusive means small, poorly fitted or top-dose-only effect, or effect the other way, or a change in a side signal; the % refers to the signal ratio
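TMD8 ABC-DLBCL cells carrying doxycycline-inducible green luciferase fused to IkappaBalpha plus unfused red luciferase were exposed to compounds (up to 46 uM) for 4 hrs at 37C. Activity came from the overlap-corrected green/red luminescence ratio.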
Tb PFK inh: inhibitors of T. brucei phosphofructokinase. 330,000 compounds, 0.17% hits. T. brucei PFK, ADP-Glo luminescence. Potency, µM (series often up to 57.5 µM), usual class: inhibitors. O15648; further: nearly all actives have a fitted effect of over 60% in size
Target sequence (O15648 whole entry, looked up): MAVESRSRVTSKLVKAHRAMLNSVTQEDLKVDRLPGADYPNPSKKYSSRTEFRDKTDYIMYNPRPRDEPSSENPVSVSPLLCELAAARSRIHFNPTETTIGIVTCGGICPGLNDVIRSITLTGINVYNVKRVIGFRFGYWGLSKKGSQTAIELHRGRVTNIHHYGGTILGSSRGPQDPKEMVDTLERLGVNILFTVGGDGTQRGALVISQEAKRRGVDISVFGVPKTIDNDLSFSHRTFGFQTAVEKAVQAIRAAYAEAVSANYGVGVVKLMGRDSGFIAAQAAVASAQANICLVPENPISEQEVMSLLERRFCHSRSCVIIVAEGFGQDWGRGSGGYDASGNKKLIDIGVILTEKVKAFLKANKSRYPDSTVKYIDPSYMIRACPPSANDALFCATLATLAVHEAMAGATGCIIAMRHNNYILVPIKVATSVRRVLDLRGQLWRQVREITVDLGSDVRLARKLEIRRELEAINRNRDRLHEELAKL
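Luminescent ADP detection (ADP-Glo, two-step: ATP depletion then ADP-to-ATP conversion for luciferase) reported PFK activity after 45 min room-temperature reaction of 1.25 nM enzyme with 0.5 mM F6P and 0.1 mM ATP at pH 8.0.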
TCR activator: activates T cell receptor signaling; primary human leukocytes, anti-CD3, IL-2 HTRF, 48 h; Potency, µM (titrated, usually from 9.22 µM), usual class: activators; 330,000 tested, under 10 active; AID 504894
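IL-2 produced over 48 hr by a-CD3 bead-stimulated primary human leukocytes exposed to compounds was detected with a homogeneous time-resolved FRET immunoassay, 665nm acceptor signal after 320nm excitation.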
ASM inhibitor: human S-ASM enzyme inhibition; 340,000 compounds, 0.006% hits; P17405; placental ASM, HMU-PC fluorogenic substrate, 60 min; Potency, µM (titrated, usually from 57.5 µM), usual class: inhibitors
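Steps: dispense placental human ASM, pin compound, wait 10 min at room temperature, add HMU-PC0 substrate at 9 uM final, incubate 60 min at 37 °C, add stop solution raising pH to 10, read fluorescence.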
CCT chaperon mod: changes cytosolic chaperonin activity; 360,000 compounds, 0.3% hits; activity change, % (concentration not given with the values), hits read low; purified chaperonin ATPase assay, HTRF ADP detection, 30 min; in the data active means activity change below about -30%
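Nucleotide hydrolysis assay: TRiC at 20–40 nM final (set by batch activity) with 10 uM ATP, 30 min at 37 °C, in presence of 76 uM compound. Detection by competitive ADP HTRF, 30 min ambient.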
Large screens that a line does not name were inactive; ! = not confirmed by another sample. Unless noted, the call rests on the fitted dose curve; in most records, active means well fitted curve in the direction sought with a large enough effect; inconclusive means small, poorly fitted or top-dose-only effect, or another doubt; inactive means no such curve, though single readings can be large; an effect the other way counts as inactive or inconclusive.

COc1ccc(OCC(=O)NNC(=O)c2cc3ccccc3o2)cc1	CCT chaperon mod -67
Cc1ccc(CSc2nc3sc(C)c(C)c3c(=O)n2Cc2ccco2)cc1	CCT chaperon mod -30.7
CCc1ccc(CNC(=O)Cn2nc(-c3ccc(Cl)cc3)ccc2=O)cc1	none (no result: Tb PFK inh, TCR activator, ASM inhibitor, CCT chaperon mod)
CN(NC(=O)c1ccccc1F)c1ccc([N+](=O)[O-])cn1	CCT chaperon mod -43.0
Cc1nnc(SCC(=O)NCc2ccco2)n1Cc1ccccc1	none
CCOc1ccc(NC(=O)CSC2=Nc3ccccc3C3=NC(Cc4ccccc4)C(=O)N23)cc1 (stereo unspecified)	none (no result: Tb PFK inh, TCR activator, ASM inhibitor, CCT chaperon mod)
CC(=O)Nc1ccc(N(CC(O)Cn2c3ccccc3c3ccccc32)S(=O)(=O)c2ccc(C)cc2)cc1 (stereo unspecified)	BCR signal inh inconclusive, CCT chaperon mod -46
COc1cc(OC)c(C(=O)CCC(=O)O)cc1OC	CCT chaperon mod -31
Cc1oc2c(c(C)cc3oc(=O)c(CC(=O)N[C@@H](C)C(=O)O)c(C)c32)c1C	CCT chaperon mod -33
Cc1cc2nc3s/c(=C/c4ccc(-c5ccccc5C(=O)O)o4)c(=O)n3c2cc1C	none
Cc1ccc(NC(=O)C2(c3cccs3)CCOCC2)cc1Cl	none (no result: Tb PFK inh, TCR activator, ASM inhibitor, CCT chaperon mod)
Cc1ccc(NC(=S)NNC(=S)Nc2ccc(C)cc2C)cc1	BCR signal inh 18µM
COc1ccc2cc3cc(C(=O)NCc4cccnc4)oc3nc2c1	CCT chaperon mod -68
CN(Cc1ccccc1)C(NC(=O)c1ccccc1)C(Cl)(Cl)Cl (stereo unspecified)	CCT chaperon mod -39
Fc1cccc(CNc2ncnc3ccc(-c4ccoc4)cc23)c1	none (no result: TCR activator, ASM inhibitor, CCT chaperon mod)
OCC1OC(n2cnc3c(NC4CCCCC4)ncnc32)C(O)C1O (stereo unspecified)	BCR signal inh 13µM
Cc1cc(Br)cc(C)c1NC(=O)c1sc2ncn(Cc3cccc(F)c3)c(=O)c2c1C	none (no result: Tb PFK inh, TCR activator, ASM inhibitor, CCT chaperon mod)
Cc1ccc(CNC(=O)C(=O)Nc2c3c(nn2-c2ccc(F)cc2)CSC3)cc1	none (no result: Tb PFK inh, TCR activator, ASM inhibitor, CCT chaperon mod)
COc1cccc(C(CCc2cc(OC)c(OC)c(OC)c2)NC(C)=O)c1 (stereo unspecified)	CCT chaperon mod -74 (no result: BCR signal inh, Tb PFK inh)
CCCc1cnc2c(c1SCc1cccc(F)c1)c(=O)n(C)c(=O)n2C	none (no result: Tb PFK inh, TCR activator, ASM inhibitor, CCT chaperon mod)
Cc1ccc(S(=O)(=O)Nc2c(O)ccc3ccccc23)cc1	none (no result: BCR signal inh, Tb PFK inh)
COCCn1c(Br)nc2c1c(=O)n(C)c(=O)n2C	CCT chaperon mod -41.7
COc1ccc(N2CC(NC(=O)c3ccc(S(=O)(=O)N4CCOCC4)cc3)CC2=O)cc1 (stereo unspecified)	none (no result: Tb PFK inh, TCR activator, ASM inhibitor, CCT chaperon mod)
Nc1[nH]nc2nc3ccccc3cc12	BCR signal inh inconclusive (no result: TCR activator)
Cc1ccc(S(=O)(=O)NC(=S)c2ccccc2)cc1	none (no result: BCR signal inh, Tb PFK inh)
CCN1CCN(C(c2ccccc2Cl)c2sc3nc(-c4ccco4)nn3c2O)CC1 (stereo unspecified)	none (no result: Tb PFK inh, TCR activator, ASM inhibitor, CCT chaperon mod)
COc1cccc(NC(=O)CSC2=Nc3ccccc3C3=NC(CCC(=O)NCCc4ccccc4)C(=O)N23)c1 (stereo unspecified)	none (no result: Tb PFK inh, TCR activator, ASM inhibitor, CCT chaperon mod)
Cc1cccc(NC(=O)CSc2nc(-c3ccccc3)cc(=O)[nH]2)c1C	none (no result: Tb PFK inh, TCR activator, ASM inhibitor, CCT chaperon mod)
O=C(Nc1cccc(S(=O)(=O)N2CCCCC2)c1)c1cc2ccccc2o1	none
COc1ccc(-c2nc3scc(CCNS(=O)(=O)c4ccc5c(c4)OCCO5)n3n2)cc1OC	none (no result: Tb PFK inh, TCR activator, ASM inhibitor, CCT chaperon mod)
COc1ccccc1NS(=O)(=O)c1cc(N=N/C(C(=O)Nc2ccc(Cl)cc2)=C(/C)O)ccc1C	ASM inhibitor inconclusive
O=C(Cn1ccc2ccccc2c1=O)NCCC(=O)NC1CCN(Cc2ccccc2)CC1	CCT chaperon mod -31
C#Cc1ccc([C@H]2C=C(C(=O)NCc3ccccc3)O[C@@H](OCC)[C@@H]2CCCO)cc1	CCT chaperon mod -68
CCOC(=O)c1cnc(Nc2nc3ccccc3o2)nc1CSC(=S)N(CC)CC	BCR signal inh 0.58µM
Cc1ccc(C(=O)c2cc([N+](=O)[O-])ccc2N2CCCCC2)cc1	BCR signal inh 23µM
COc1ccccc1Nc1nc(N)nc(CN2CCN(c3ccccc3F)CC2)n1	Tb PFK inh inconclusive
NC(=O)COc1ccc(C(=O)/C=C2/C(=O)Nc3ccccc32)cc1	BCR signal inh inconclusive
O=C(CS(=O)c1ccccc1[N+](=O)[O-])Oc1ccc(Br)cc1 (stereo unspecified)	none
COc1ccccc1N1CCN(S(=O)(=O)c2ccc(F)c(C(=O)Nc3ccc(C)c(F)c3)c2)CC1	none (no result: Tb PFK inh, TCR activator, ASM inhibitor, CCT chaperon mod)
Cc1ccc2c(c1)c1c3n2CCNC3CCC1 (stereo unspecified)	CCT chaperon mod -61!
O=C(Nc1cccc(-c2cn3ccccc3n2)c1)c1cc2ccccc2oc1=O	BCR signal inh inconclusive, CCT chaperon mod -61 (no result: TCR activator)
Cn1c2cc([N+](=O)[O-])sc2c2cnn(Cc3ccccc3F)c(=O)c21	none (no result: TCR activator, ASM inhibitor, CCT chaperon mod)
CC(C)=CC(=O)OCC(=O)Nc1ccccc1Cl	CCT chaperon mod -54
COc1cc(/C=C2\OC(=O)c3c(OC)cccc32)ccc1O	BCR signal inh 9.2µM
Cc1ccc(C)c(S(=O)(=O)NCCN2CCOCC2)c1	CCT chaperon mod -31
CC1CCCCC1NC(=S)NC(=O)c1sc2ccccc2c1Cl (stereo unspecified)	BCR signal inh inconclusive, CCT chaperon mod -46.9
O=C(NCc1ccco1)c1cc([N+](=O)[O-])ccc1N1CCCCC1	none
Cn1c(N/N=C/c2cccs2)cc(=O)n(C)c1=O	none
COc1ccc(CNC(=S)NNC(=O)c2cc3ccccc3o2)cc1	none
O=C(CC1N=C2c3ccccc3N=C(SCc3ccc(Cl)cc3)N2C1=O)NCCc1ccccc1 (stereo unspecified)	none (no result: Tb PFK inh, TCR activator, ASM inhibitor, CCT chaperon mod)
COc1cccc(/C=N/NC(=O)c2cc3c(OC)ccc(OC)c3[nH]2)c1O	BCR signal inh 3.16µM
Cc1ccc(S(=O)(=O)CC(CN2CCOCC2)N2CCOCC2)cc1 (stereo unspecified)	none
COc1ccc(Br)cc1C(=O)N/N=C/c1cccnc1	none
CCCCN(C(=O)c1cc(CN2C(=O)c3ccccc3C2=O)ccc1OC)c1c(N)n(CC(C)C)c(=O)[nH]c1=O	CCT chaperon mod -84 (no result: BCR signal inh, Tb PFK inh)
Cc1cc(C)c(NC(=O)CCCC(=O)O)c(Cl)c1	CCT chaperon mod -50.1
O=C(NCc1ccncc1)C12CC3CC(CC(C3)C1)C2	CCT chaperon mod -84
CC1=C(C(=O)Nc2ccc(C)cc2C)C(c2ccccc2F)n2nc(SCC(=O)c3ccc(C)cc3)nc2N1 (stereo unspecified)	none (no result: Tb PFK inh, TCR activator, ASM inhibitor, CCT chaperon mod)
O=C1Cc2cc(S(=O)(=O)N3CCCCC3)cc3c2N1CCC3	none (no result: Tb PFK inh, TCR activator, ASM inhibitor, CCT chaperon mod)
COc1cccc(/C=N/NC(=O)c2[nH]nc3c2CCc2ccccc2-3)c1	BCR signal inh 17.8µM
O=C(Nc1ccccc1O)N1c2ccccc2Sc2ccccc21	ASM inhibitor 25.1µM
